Reference: the supplement of paper PMC6555819

Assays:
Experiment in all cases: PBM binding z-score (relative to random genomic background probes); higher = stronger binding; sequences stand for … in GC…GCGATTGACAGCGTAGAATGAAGG
[1] = system: PPARg:RXRa DBDmut IVT, anti-RXR (DBD mutation: RXRa K156A/R161A, NR concentration 270 nM, RXRa partner concentration 90 nM)
How it was run: (§1)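 Ligand-free nuclear receptor dimers were bound for 1 h to custom Agilent 4×180K protein-binding microarrays. Detection used antibodies against each partner (one per run). Binding z-scores rest on regression-normalized fluorescence, with random background probes as the reference.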

[2] = system: PPARg:RXRa IVT, anti-PPARg (NR concentration 270 nM, RXRa partner concentration 90 nM)
How it was run: as §1

[3] = system: PPARg DBDmut:RXRa IVT, anti-PPARg (DBD mutation: PPARg1 K132A/R137A, NR concentration 270 nM, RXRa partner concentration 90 nM)
How it was run: as §1

[4] = system: PPARg DBDmut IVT, anti-PPARg (DBD mutation: PPARg1 K132A/R137A, NR concentration 270 nM)
How it was run: as §1

[5] = system: PPARg homodimer (NR concentration 180 nM)
How it was run: as §1

[6] = system: PXR:RXRa (NR concentration 270 nM, RXRa partner concentration 90 nM)
How it was run: as §1

[7] = system: PXR homodimer (NR concentration 270 nM)
How it was run: as §1

[8] = system: RARa:RXR (NR concentration 270 nM, RXRa partner concentration 90 nM)
How it was run: as §1

[9] = system: RARa homodimer (NR concentration 270 nM)
How it was run: as §1

[10] = system: RARb:RXRa (NR concentration 270 nM, RXRa partner concentration 90 nM)
How it was run: as §1

[11] = system: RARb homodimer (NR concentration 270 nM)
How it was run: as §1

[12] = system: RARg:RXRa (NR concentration 270 nM, RXRa partner concentration 90 nM)
How it was run: as §1

[13] = system: RARg homodimer (NR concentration 270 nM)
How it was run: as §1

[14] = system: RXRa DBDmut IVT, anti-RXR (DBD mutation: RXRa K156A/R161A, NR concentration 90 nM)
How it was run: as §1

[15] = system: RXRa homodimer (NR concentration 180 nM)
How it was run: as §1

[16] = system: THRa:RXRa (NR concentration 90 nM, RXRa partner concentration 90 nM)
How it was run: as §1

[17] = system: THRa homodimer (NR concentration 90 nM)
How it was run: as §1

[18] = system: VDR homodimer (NR concentration 270 nM)
How it was run: as §1

| Sequence | PBM binding z-score [1] | PBM binding z-score [2] | PBM binding z-score [3] | PBM binding z-score [4] | PBM binding z-score [5] | PBM binding z-score [6] | PBM binding z-score [7] | PBM binding z-score [8] | PBM binding z-score [9] | PBM binding z-score [10] | PBM binding z-score [11] | PBM binding z-score [12] | PBM binding z-score [13] | PBM binding z-score [14] | PBM binding z-score [15] | PBM binding z-score [16] | PBM binding z-score [17] | PBM binding z-score [18] |
| --- | --- | --- | --- | --- | --- | --- | --- | --- | --- | --- | --- | --- | --- | --- | --- | --- | --- | --- |
| CGTCCAAGGTCAATGCTAGCTCAGTGAAAGCATT | 3.17 | 3.23 | -0.245 | -0.858 | 0.0664 | 3.48 | 0.507 | 3.92 | 0.334 | 5.02 | 3.86 | 5.61 | 6.7 | 3.48 | 5.19 | 3.64 | 2.02 | 1.83 |
| CTCGAAAGGTCGTGGTCAGGTGAGTATACCAAAC | 0.883 | 2.33 | -0.0163 | 0.484 | 2.21 | 3.61 | 0.127 | 4.47 | 0.777 | 4.04 | 3.25 | 5.58 | 4.34 | 1.88 | 5.4 | 4.01 | 0.825 | 1.13 |
| CAAACTAGGTCAAGAGGTCAAAGGCCGCTTCCCG | 8.35 | 8.52 | 6.15 | 3 | 8.5 | 6.37 | 2.72 | 8.18 | 4.57 | 5.58 | 5.53 | 8.17 | 7.84 | 2.67 | 7.98 | 4.21 | 2.35 | 4.46 |
| CCTACAGGGCCAAGGTCATTGATCAGTCAAAGCA | 0.158 | 1.47 | -0.788 | -0.319 | 1.8 | 3.54 | 1.53 | 3.67 | 0.267 | 3.47 | 3.47 | 3.94 | 3.71 | 1.5 | 3.32 | 3.46 | 1.93 | 2.91 |
| CATAGTTGGTCAAGGTCACACACGCTATAGGTAC | 1.92 | 3.93 | 1.23 | 1.92 | 3.69 | 4.35 | 2.19 | 4.44 | 1.85 | 4.04 | 4.31 | 4.62 | 4.62 | 2.04 | 4.73 | 4.18 | 4.02 | 3.8 |
| GCTGCTAGGTCGACTGATGGTCAGCTAAAGCTCG | 1.27 | 0.463 | -1.49 | -1.06 | -0.687 | -0.436 | -1.21 | 0.0289 | -1.87 | 1.37 | 0.638 | 1.2 | 0.89 | 0.38 | 0.265 | 0.35 | -0.82 | -1 |
| CGTCCAAGCTCAGCAGGTCAGTGAAAGCGACGTG | -0.243 | -0.249 | -0.634 | -0.872 | -0.131 | 0.0588 | -0.688 | 0.234 | -0.706 | 1.45 | 1.73 | 0.644 | 1.1 | -0.071 | 0.158 | 0.642 | -0.345 | -0.808 |
| CGTCAAAGTTAAAGGTAACGTAACAGAAAGCAGC | 0.379 | 1.17 | 0.513 | 0.594 | 0.332 | 0.394 | 0.0362 | 0.981 | 0.438 | 1.02 | 0.442 | 0.799 | 0.833 | 0.0376 | 0.816 | 0.694 | -0.0792 | -0.165 |
